# According to PubChem BioAssay AID652105 (National Center for Advancing Translational Sciences (NCATS), 2013):
# Screen size: about 330,000 compounds; about 4,100 (1.2%) were called active. Not shown: some 2% with an inconclusive outcome. The calls were made as follows: active = max response of -50% or lower; inconclusive = between -30% and -50%; inactive = -30% or higher. The full list was thinned out, with actives kept by preference.
# Biological target: Phosphatidylinositol 5-phosphate 4-kinase type-2 alpha (Homo sapiens) (UniProt P48426)
# Sequence (P48426 whole entry, looked up): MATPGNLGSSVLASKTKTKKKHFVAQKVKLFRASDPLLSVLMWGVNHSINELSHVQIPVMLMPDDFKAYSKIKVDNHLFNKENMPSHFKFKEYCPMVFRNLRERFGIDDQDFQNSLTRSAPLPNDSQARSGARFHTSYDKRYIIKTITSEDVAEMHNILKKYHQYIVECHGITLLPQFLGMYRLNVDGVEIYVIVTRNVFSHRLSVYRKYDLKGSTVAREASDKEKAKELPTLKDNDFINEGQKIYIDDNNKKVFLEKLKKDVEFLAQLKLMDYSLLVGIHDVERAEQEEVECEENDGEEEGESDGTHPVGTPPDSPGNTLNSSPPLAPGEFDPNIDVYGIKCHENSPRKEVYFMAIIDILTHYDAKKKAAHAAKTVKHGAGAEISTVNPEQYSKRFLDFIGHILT
# Experiment: qHTS for Inhibitors of phosphatidylinositol 5-phosphate 4-kinase (PI5P4K); also: value at the top dose of about 77 µM
# Conditions: PI5P4Kalpha enzyme, ADP-Glo luminescence, 60 min; stronger effect = lower value
# Procedure, shortened: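 ADP-Glo luminescence end-point after a 60 min room-temperature kinase reaction. PI5P4Kalpha and substrate in HEPES pH 7.4 buffer with EGTA, 0.1% CHAPS and 5% DMSO; ATP at 5 microM final.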
# % is scaled to controls: 0 for no effect and ±100 for the full control effect.
row,Compound,max response
1,CN(C)c1cc(-c2ccc(F)cc2)oc(=O)c1Cl,-9.22% (inactive)
2,O=c1c2ccccc2oc2nc(C3CCCCC3)n(Cc3ccco3)c(=O)c12,0.643% (inactive)
3,CCCCCNC(=O)C(c1ccc(OC)cc1)n1c(=O)c(-c2ccccc2)nc2ccccc21 (stereo not given),8.24% (inactive)
4,Fc1cccc(Cc2c(-c3cccc(Cl)c3)nc3ccc(Br)cn23)c1,-13.9% (inactive)
5,O=c1cc(CN2CCN(S(=O)(=O)/C=C/c3ccccc3)CC2)c2ccc(O)cc2o1,-55% (active)
6,CC(C)CNC(=O)C1(C)CCCN1C(=O)CSc1ccccc1 (stereo not given),-2.54% (inactive)
7,CCOC1=C2[C@@H](CN(S(=O)(=O)c3ccc(C)cc3)[C@H]2c2ccccc2F)[C@H]2C(=O)N(Cc3ccccc3)C(=O)[C@H]2C1,-0.38% (inactive)
8,Nc1c(NCCc2ccccc2)c2ccccc2oc1=O,-0.531% (inactive)
9,COc1cc(C=C(OC(C)=O)c2ccc3c(c2)OCO3)cc(OC)c1OC,3.06% (inactive)
10,CC(=O)OC[C@@H]1CN(Cc2ccccc2)C[C@H](n2cnc3c(NCc4ccco4)ncnc32)O1,-7.06% (inactive)
11,CCC(C)Cn1c(O)cc2nn(-c3nc4ccccc4s3)c(=O)c-2c1C (stereo not given),-79.1% (active)
12,CCOC(=O)[C@]12CCCC=C1N(CCC1=CCCCC1)C(=O)[C@H](CC(=O)N1CCSCC1)C2,-1.78% (inactive)
13,CC(C)(C)c1nnc2sc(SCC(O)=C(C#N)c3nc4ccccc4[nH]3)nn2c1=O,-56.5% (active)
14,CCCS(=O)(=O)NC(=O)C1(C)CCCN(C(=O)c2cccs2)C1 (stereo not given),5.25% (inactive)
15,O=C(c1ccc(CS(=O)Cc2ccccc2Cl)o1)N1CCN(c2ccccc2)CC1 (stereo not given),-2.59% (inactive)
16,COC(=O)c1cccc(NC(=O)CSc2nc(C)cc(=O)[nH]2)c1,-26.1% (inactive)
17,CC(C)C[C@H]1CNC(=O)C(=O)N1C[C@H]1CCCN1C[C@H](Cc1ccc(O)cc1)N1C[C@H](CC(C)C)N(CC2CCCCCC2)C(=O)C1=O,-0.421% (inactive)
18,O=C(Nc1ccc(OCCO)cc1)c1csc([C@H]2C[C@H](O)[C@@H](CO)O2)n1,-3.56% (inactive)
19,O=c1[nH]n(-c2ccc([N+](=O)[O-])cc2)c(=O)c2ccccc12,-53.6% (active)
20,Cn1c(SCC(=O)Nc2ccc(Cl)cc2)nc(O)cc1=O,-57.1% (active)
21,CCc1nc2c(OCCOc3ccc(F)cc3)cccn2c1N(C)C(=O)c1ccccc1F,-7.43% (inactive)
22,CCCc1ccc(C(O)c2ncc(-c3cccc(OC)c3)[nH]2)cc1 (stereo not given),14% (inactive)
23,S=c1[nH]nc(NCCc2ccccc2)s1,-73.1% (active)
24,Cc1ccc(NC2(C#N)C(=O)Nc3ccccc32)cc1 (stereo not given),-2.41% (inactive)
25,CCOc1cccc(/C=N/NC(=S)NCCN2CCOCC2)c1O,-0.183% (inactive)
